Test results as given in PubChem BioAssay AID1852 (Sanford-Burnham Center for Chemical Genomics, 2009).
The whole screen tested about 2,500 compounds, of which about 1,100 (44%) were called active.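 The calls were made as follows: active = inhibition above 50% at 4 µM in the single-point screen; inactive = inhibition of 50% or less.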 So high a share suggests a set chosen from earlier hits. Some of the results follow.

Test: blockers of TNF-a NF-kB luciferase induction – cell-based, HEK293T NF-kB-Luc, luminescence, selectivity assay for NOD1/NOD2 signaling inhibitor project, primary screen (AID 1852)
Conditions: TNF-a induced, 14 h, at 4 µM, stronger effect = higher value

Structure (SMILES)	inhibition
CC(C)(C)OC(=O)NCCc1nnc(S(=O)(=O)Cc2ccc(Cl)cc2Cl)o1	45.3% (inactive)
Cc1ccc(C(=O)Sc2cccccc2=O)cc1	103% (active)
COC(=O)c1ccccc1NC(=O)C1CCCN(S(=O)(=O)c2ccc(F)cc2)C1 (stereo not given)	21.7% (inactive)
COc1cc(C(=O)Nc2cccc(-c3nc4cc(C)ccc4o3)c2)cc(OC)c1OC	-51.1% (inactive)
CCC(C)Cn1c(O)cc2nn(-c3nc4ccccc4s3)c(=O)c-2c1C (stereo not given)	77.4% (active)
CN1CCN(Cc2nc(Cc3cccc(F)c3)no2)CC1c1ccccc1 (stereo not given)	3.2% (inactive)
CC(C)c1ccc(-n2c(-c3ccccc3)c[n+]3c2CCc2ccccc2-3)cc1	86% (active)
C=CCn1c(O)c(N=NC(=S)Nc2ccc(OC)c(Cl)c2)c2ccccc21	-34.6% (inactive)
c1ccc(C2=Nn3c(nnc3-c3ccncc3)SC2)cc1	70.9% (active)
Cc1c(C)n(Cc2ccccc2)c2ncnc(Cl)c12	42.6% (inactive)
Oc1ccc(/C=N/Nc2nc(-c3ccccc3F)nc3ccccc23)c(O)c1	68.2% (active)
NC(=S)Nc1cccc2cn[nH]c12	75.7% (active)
O=[N+]([O-])c1cc(Cl)cc(/C=N\Nc2ccccn2)c1O	48.8% (inactive)
CCN1C(=O)C(CC(=O)Nc2cccc(C(C)=O)c2)S/C1=N\c1ccccn1 (stereo not given)	-2.9% (inactive)
COc1cc(F)ccc1CN1CCC(C(=O)Nc2ccc(Oc3ccccc3)nc2)CC1	57% (active)
CC(CN1CCOCC1)OC(=O)Cc1ccc(Cl)cc1 (stereo not given)	12.4% (inactive)
O=C1NC(=O)/C(=C/c2ccccc2Oc2ccc(Cl)cc2)S1	-26.6% (inactive)
COc1cccc(/C=C2/SC(=S)N(CCCC(=O)Nc3ccc(O)cc3)C2=O)c1	19.5% (inactive)
CCOC(=O)c1c(N2C(=O)Nc3cc(Cl)c(Cl)cc3N2O)sc2c1CCCCC2	75.5% (active)
Fc1ccc(CNc2ncnc3cc(Cl)ccc23)cc1	39.9% (inactive)
CCN(CC)S(=O)(=O)c1cccc(-n2c(O)c(C=Nc3ccccc3C(=O)O)c3ccccc3c2=O)c1	70.1% (active)
Fc1cccc(NC(=S)NNc2c3ccccc3nc3ccccc23)c1	20.7% (inactive)
c1csc(C2=Nn3c(nnc3-c3ccncc3)SC2)c1	90.9% (active)

Structure (SMILES)	inhibition
Cc1cc(S(=O)(=O)NCc2ccncc2)c(C)cc1Br	22.7% (inactive)
O=C(NCCCSc1ccccc1)c1cc(Br)ccc1O	69.9% (active)
C=C(C(=O)c1ccccc1)C(C(=C)C(=O)c1ccccc1)c1ccc(OC)cc1	62.5% (active)
Cn1cc([N+](=O)[O-])c(C(=O)Nc2nc(-c3ccc(Cl)cc3)cs2)n1	43.8% (inactive)
CCN1C(=O)/C(=C/c2nc3ccccc3c(=O)n2-c2ccc(C)cc2)c2ccccc21	23.6% (inactive)
CC(=O)N1CCc2cc(S(=O)(=O)NCc3ccc(C)cc3)ccc21	26.3% (inactive)
CCC(C)(C)c1ccc(OCCCC[n+]2cccc(C)c2C)c(C(C)(C)CC)c1	18.8% (inactive)
O=C(/C=C/c1ccc([N+](=O)[O-])s1)N1CCCCC1	54.6% (active)
Cc1ccc(-n2c3nc(=O)[nH]c(=O)c-3cc3cc([N+](=O)[O-])ccc32)cc1C	41.9% (inactive)
Cc1ccc(NS(=O)(=O)c2cc(NC(=O)c3ccc4c(c3)NC(=O)CS4)ccc2Cl)c(C)c1	-2.2% (inactive)
COc1cc(OC)c(N(C)S(=O)(=O)c2cccc(C(=O)OCC(=O)c3c[nH]c4ccccc34)c2)cc1Cl	92.4% (active)
Cc1nc2cc(NC(=O)c3ccc([N+](=O)[O-])s3)ccc2s1	31.8% (inactive)
CC1CC(=O)N(c2ccc(NCCc3ccccc3)c([N+](=O)[O-])c2)C1=O (stereo not given)	-4.9% (inactive)
Cc1cccc(/C=C(\c2nc3ccccc3[nH]2)S(=O)(=O)c2ccccc2)c1	82.2% (active)
Cc1ccc(-c2nn(-c3ccccc3)cc2/C=N/NC(=O)c2ccc(Br)o2)cc1	95.5% (active)
O=C(Nc1nnc(-c2ccc3c(c2)CCCC3)o1)c1ccccc1Cl	106% (active)
Cc1ccc(C(C)NC(=S)NC2CCCCC2)cc1C (stereo not given)	24.8% (inactive)
CCOc1cc(/C=C2\C(=N)N3N=C(S(C)(=O)=O)SC3=NC2=O)ccc1OCCOc1cccc(OC)c1	-31.3% (inactive)
Cc1nc2ccc(NS(=O)(=O)c3ccc(C)c(C)c3)cc2s1	48.4% (inactive)
CCOC(=O)c1sc(NC(=O)c2cc(-c3ccccc3)nc3ccccc23)c(C#N)c1C	80.3% (active)
Cc1ccc(C(=O)NC(=C(Cl)Cl)S(=O)(=O)c2ccc(Cl)cc2)cc1	63.9% (active)
Cc1ccc(S(=O)(=O)Nc2nc3ccccc3nc2Nc2cccc(S(=O)(=O)N3CCCC3)c2)cc1	71% (active)
CN(Cc1ccccc1)S(=O)(=O)c1nnc(NC(=O)c2ccc(F)cc2)s1	74.3% (active)

Structure (SMILES)	inhibition
CCc1c(C)nc2ccc(Br)cc2c1SCCC#N	43.8% (inactive)
Cc1ccc(C(=O)Nc2ncc([N+](=O)[O-])s2)cc1	3.8% (inactive)
Cc1ccc(Cl)cc1NC1=C/C(=N\S(=O)(=O)c2cccs2)c2ccccc2C1=O	102% (active)
CCCCCCc1cc2cc(S(=O)(=O)c3ccc(Cl)cc3)c(=O)oc2cc1O	65.1% (active)
Cc1ccc(C(=O)Nc2sc3c(c2C(=O)O)CCCC3)o1	-42.9% (inactive)
CC(=O)O[C@]1(C(C)=O)CC[C@H]2[C@@H]3C=CC4=CC(=O)C=C[C@]4(C)[C@H]3CC[C@@]21C	32.7% (inactive)
Cc1ccnc(NC(=O)Nc2ccc3c(c2)N(C)C(=O)CS3)c1	-55.6% (inactive)
COc1ccccc1-c1cc(C(F)(F)F)nc(S(C)(=O)=O)n1	68.8% (active)
OCCCNc1cc(-c2ccnc(Nc3cccc(Cl)c3)n2)ccn1	96.3% (active)
Oc1c(CN2CCN(c3ccccc3)CC2)cc(Br)c2cccnc12	15.7% (inactive)
COC(=O)c1cccc(NS(=O)(=O)c2cccs2)c1C	7.7% (inactive)
CC[n+]1c(C=C2C=C(C)OC(C)=C2)sc2ccccc21	57.8% (active)
Cc1ccc[n+](CC(=O)Nc2ccc(Cl)c([N+](=O)[O-])c2)c1	-10% (inactive)
O=[N+]([O-])c1nn(-c2ccc3c(c2)OCCO3)n(O)c1=Nc1ccccc1	38% (inactive)
COc1cccc2sc(N(CCCN(C)C)C(=O)CCS(=O)(=O)c3ccccc3)nc12	44.2% (inactive)
COc1ccccc1-c1nnc(SCC(=O)Nc2nc(-c3ccccc3)cs2)n1C	31.2% (inactive)
CCOc1ccc(-n2c(C)c(C(C)=O)c3cc(O)ccc32)cc1	40.7% (inactive)
Cc1ccccc1NC(=O)C1CCN(c2cc(-c3ccccc3)nc3ncnn23)CC1	46% (inactive)
O=C(CCl)N1N=C(c2ccco2)CC1c1ccco1 (stereo not given)	58.9% (active)
CNC(=O)COC(=O)c1ccccc1C(=O)c1ccc(Cl)c([N+](=O)[O-])c1	81.6% (active)
Cc1ccc(CSc2nc(-c3ccccc3)c(C#N)c(=O)[nH]2)cc1	-18% (inactive)
CCN(CC)c1ccc(/C=C/c2ccc3ccc(OC)cc3[n+]2CC)cc1	38.2% (inactive)
Cc1cc(C)c(C(=O)/C=C/c2cccc3ccccc23)c(=O)[nH]1	92.8% (active)

Structure (SMILES)	inhibition
c1ccc(CNc2ncnc3scc(-c4cccs4)c23)nc1	57.5% (active)
Cc1cc(C)nc(OC(C(=O)O)C(OCCc2ccccc2)(c2ccc(F)cc2)c2ccc(F)cc2)n1 (stereo not given)	-13.2% (inactive)
Cc1cccc(Nc2nc(N)nc(CCl)n2)c1C	18.1% (inactive)
Cc1oc(-c2cc(F)ccc2F)nc1CN1CCN(c2ncnc3ccccc23)CC1	104% (active)
CC(C)NC(=S)NC(c1ccccc1)(c1ccccc1)c1ccccc1	19.3% (inactive)
Cc1cccc(CSc2cccc3cccnc23)c1	104% (active)
CCOc1cc(Br)cc(/C=N/NC(=O)c2cccnc2)c1O	69.2% (active)
O=C(Nc1ccc(F)c([N+](=O)[O-])c1)c1cccs1	4.2% (inactive)
Fc1ccc(NC(=S)NNc2ncc(C(F)(F)F)cc2Cl)c(F)c1	49.4% (inactive)
O=c1oc2ccccc2c(Nc2ccc(F)cc2)c1[N+](=O)[O-]	-32.2% (inactive)
O=C(N/N=C/c1ccc(O)cc1O)c1ccncc1	28.2% (inactive)
O=c1c2ccccc2nc(/C=C/c2ccc([N+](=O)[O-])o2)n1CCCO	98.8% (active)
Cc1ccccc1CS(=O)(=O)c1nnc([C@H](CC(C)C)NC(=O)OC(C)(C)C)o1	35% (inactive)
O=C(Nc1cccc(Br)c1)c1ccc(Cl)c(S(=O)(=O)N2CCOCC2)c1	45.4% (inactive)
CN(C)S(=O)(=O)c1cccc(NC(=O)CSc2cccc3cccnc23)c1	100% (active)
CCOc1ccc(CCn2c(-c3ccco3)nc3ccccc3c2=O)cc1OCC	-36.6% (inactive)
O=C(c1ccc(S(=O)(=O)Cc2ccccc2Cl)c([N+](=O)[O-])c1)N1CCN(c2ccccn2)CC1	58.6% (active)
CCn1nc(C)cc1C(=O)NC1CCCc2c1cnn2-c1ccc(C)c(C)c1 (stereo not given)	58.9% (active)
CC(=O)NC(c1ccc(Cl)cc1Cl)c1ccc2cccnc2c1O (stereo not given)	15.6% (inactive)
O=C(c1ccc(Cl)cc1)C1CCCN(Cc2cnn(-c3ccccc3)c2)C1 (stereo not given)	5.5% (inactive)
Cc1ccc2cccc(N=Cc3c(C)[nH]n(-c4ccccc4)c3=O)c2n1	38.3% (inactive)
